Test [1] in a line: A CellTox Green Cytotoxicity Assay to monitor cytotoxicity in HEK293 cells - 40 hour (AID 1224871). Further: nearly all actives have a fitted effect of over 45% in size. Further: potency means the concentration at half of the fitted maximal effect. The settings on record: CellTox Green fluorescence; series mostly up to 76.8 µM. Put shortly: (§1)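 Each value comes from one timepoint of a single continuous run in which HEK293 cells with CellTox Green were exposed to compound for up to 40 h at 37 C, dye fluorescence rising with cell death.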

The nature of test [2]: qHTS RealTime-Glo MT Cell Viability Assay in HEK293 cells - 16 hour (AID 1224872). Further: nearly all actives have a fitted effect of over 50% in size. Further: potency means the concentration at half of the fitted maximal effect. The settings on record: RealTime-Glo luminescence; series mostly up to 76.8 µM. Put shortly:
(§2)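 Viability tracked continuously by luminescence as live cells reduce a prosubstrate for NanoLuc; HEK293 cells preincubated 5 h, compound-treated at 37 C, and read at 0, 8, 16, 24, 32 and 40 h.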
(In general: Quantitative high-throughput screening tests each substance at several concentrations.)

Test [3] in a line: qHTS RealTime-Glo MT Cell Viability Assay in HepG2 cells - 8 hour (AID 1224873). Further: nearly all actives have a fitted effect of over 55% in size. Further: potency means the concentration at half of the fitted maximal effect. The settings on record: RealTime-Glo luminescence; series mostly up to 76.8 µM. Put shortly:
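HepG2 cells mixed with RealTime-Glo MT reagents (NanoLuc plus cell-permeant prosubstrate) were seeded at 600 cells/well, incubated 5 h at 37 C/5% CO2, then pinned with compounds in DMSO; nonlytic luminescence tracked viability during 40 h treatment.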

The nature of test [4]: qHTS RealTime-Glo MT Cell Viability Assay in HEK293 cells - 40 hour (AID 1224874). Further: nearly all actives have a fitted effect of over 50% in size. Further: potency means the concentration at half of the fitted maximal effect. The settings on record: RealTime-Glo luminescence; max response: stronger effect = lower value. The gist of the method:
(§3)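 qHTS format; HEK293 cells with NanoLuc/prosubstrate reagent, 37 C/5% CO2 for 5 h pre-dosing; compounds 23 nL in DMSO; luminescence at each time point reflects viable cells.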

Test [5] is described as follows: A CellTox Green Cytotoxicity Assay to monitor cytotoxicity in HEK293 cells - 24 hour (AID 1224875). Further: nearly all actives have a fitted effect of over 45% in size. Further: potency means the concentration at half of the fitted maximal effect. The settings on record: CellTox Green fluorescence; series mostly up to 76.8 µM. The gist of the method:
as §1

A short description of test [6]: A CellTox Green Cytotoxicity Assay to monitor cytotoxicity in HepG2 cells - 16 hour (AID 1224876). Further: nearly all actives have a fitted effect of over 45% in size. Further: potency means the concentration at half of the fitted maximal effect. The settings on record: CellTox Green fluorescence; series mostly up to 76.8 µM. The gist of the method: (§4)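 Continuous culture of HepG2 cells with a membrane-impermeant DNA dye; rising fluorescence marks dead cells. Compound exposure lasted up to 40 h at 37 C, with reads every 8 h from 0 h.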

Test [7] in a line: qHTS RealTime-Glo MT Cell Viability Assay in HepG2 cells - 32 hour (AID 1224877). Further: nearly all actives have a fitted effect of over 55% in size. Further: potency means the concentration at half of the fitted maximal effect. The settings on record: RealTime-Glo luminescence; series mostly up to 76.8 µM. Put shortly: (§5)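 Viability was tracked continuously by NanoLuc luminescence from prosubstrate reduced by living HepG2 cells, at successive time points over 40 h of compound exposure. Cells with reagent were preincubated 5 h at 37 °C before compound addition.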

Test [8] can be described thus: A CellTox Green Cytotoxicity Assay to monitor cytotoxicity in HepG2 cells - 24 hour (AID 1224878). Further: nearly all actives have a fitted effect of over 45% in size. Further: potency means the concentration at half of the fitted maximal effect. The settings on record: CellTox Green fluorescence; series mostly up to 76.8 µM. Put shortly: as §4
A short description of test [9]: A CellTox Green Cytotoxicity Assay to monitor cytotoxicity in HepG2 cells - 40 hour (AID 1224879). Further: nearly all actives have a fitted effect of over 40% in size. Further: potency means the concentration at half of the fitted maximal effect. The settings on record: CellTox Green fluorescence; series mostly up to 76.8 µM. Put shortly:
as §4

Test [10] can be described thus: qHTS RealTime-Glo MT Cell Viability Assay in HEK293 cells - 0 hour (AID 1224880). The settings on record: RealTime-Glo luminescence; series mostly up to 76.8 µM. The gist of the method:
as §3

Test [11] is described as follows: A CellTox Green Cytotoxicity Assay to monitor cytotoxicity in HepG2 cells - 0 hour (AID 1224882). Further: nearly all actives have a fitted effect of over 35% in size. The settings on record: CellTox Green fluorescence; series mostly up to 76.8 µM. The gist of the method:
as §4

Test [12] can be described thus: A CellTox Green Cytotoxicity Assay to monitor cytotoxicity in HepG2 cells - 32 hour (AID 1224883). Further: nearly all actives have a fitted effect of over 50% in size. Further: potency means the concentration at half of the fitted maximal effect. The settings on record: CellTox Green fluorescence; series mostly up to 76.8 µM. Put shortly:
as §4

The nature of test [13]: A CellTox Green Cytotoxicity Assay to monitor cytotoxicity in HEK293 cells - 8 hour (AID 1224884). Further: nearly all actives have a fitted effect of over 35% in size. Further: potency means the concentration at half of the fitted maximal effect. The settings on record: CellTox Green fluorescence; series mostly up to 76.8 µM. The gist of the method:
as §1

A short description of test [14]: qHTS RealTime-Glo MT Cell Viability Assay in HepG2 cells - 16 hour (AID 1224885). Further: nearly all actives have a fitted effect of over 50% in size. Further: potency means the concentration at half of the fitted maximal effect. The settings on record: RealTime-Glo luminescence; series mostly up to 76.8 µM. Put shortly: as §5
A short description of test [15]: qHTS RealTime-Glo MT Cell Viability Assay in HEK293 cells - 24 hour (AID 1224886). Further: nearly all actives have a fitted effect of over 50% in size. Further: potency means the concentration at half of the fitted maximal effect. The settings on record: RealTime-Glo luminescence; series mostly up to 76.8 µM. Put shortly:
as §2

Test [16] in a line: qHTS RealTime-Glo MT Cell Viability Assay in HEK293 cells - 8 hour (AID 1224887). Further: nearly all actives have a fitted effect of over 50% in size. Further: potency means the concentration at half of the fitted maximal effect. The settings on record: RealTime-Glo luminescence; series mostly up to 76.8 µM. The gist of the method:
as §3

Test [17] is described as follows: A CellTox Green Cytotoxicity Assay to monitor cytotoxicity in HEK293 cells - 16 hour (AID 1224888). Further: nearly all actives have a fitted effect of over 35% in size. Further: potency means the concentration at half of the fitted maximal effect. The settings on record: CellTox Green fluorescence; series mostly up to 76.8 µM. Put shortly: as §1
A short description of test [18]: A CellTox Green Cytotoxicity Assay to monitor cytotoxicity in HepG2 cells - 8 hour (AID 1224890). Further: nearly all actives have a fitted effect of over 45% in size. Further: potency means the concentration at half of the fitted maximal effect. The settings on record: CellTox Green fluorescence; series mostly up to 76.8 µM. The gist of the method: as §4
Test [19] can be described thus: qHTS RealTime-Glo MT Cell Viability Assay in HepG2 cells - 0 hour (AID 1224889). Further: nearly all actives have a fitted effect of over 50% in size. The settings on record: RealTime-Glo luminescence; series mostly up to 76.8 µM. The gist of the method:
as §5

Test [20] in a line: A CellTox Green Cytotoxicity Assay to monitor cytotoxicity in HEK293 cells - 32 hour (AID 1224881). Further: nearly all actives have a fitted effect of over 40% in size. Further: potency means the concentration at half of the fitted maximal effect. The settings on record: CellTox Green fluorescence; series mostly up to 76.8 µM. The gist of the method:
as §1

Records with an inconclusive call do not appear. Some structures have more than one record in an assay (separate samples or runs), and their calls can disagree. The source made the active and inactive calls. The call rests on the fitted dose curve; in most records, active means well fitted curve in the direction sought with a large enough effect in the repeat runs; inconclusive means weak or mixed curves; inactive means no such curve, though single readings can be large; an effect the other way counts as inactive or inconclusive.
On the % scale 0 is the no-effect control and ±100 the full control effect.

In the case of `CCCCCCCCn1sc(Cl)c(Cl)c1=O`, the Potency in test [1] was 1.95 µM (active); in test [2] it was 3.47 µM (active); in test [3], 6.16 µM (active); in [4] it was 3.47 µM (active); in [5] it was 1.1 µM (active); in [6], 7.76 µM (active). In addition, the Potency in test [7] is 5.49 µM (active); in test [8], 11 µM (active); in [9], 9.77 µM (active); in test [12] it was 12.3 µM (active); in test [13] it was 2.45 µM (active); in test [14], 4.9 µM (active). Also, the Potency is 3.89 µM (active) in test [15], 3.47 µM (active) in test [16], 1.95 µM (active) in [17] and 17.4 µM (active) in test [18]. Also, the Potency entry in [10] and in test [11] was “inactive” in each case.
In the case of `CC(C)=CCOc1ccc(/C=C/C(=O)c2ccc(OCC=C(C)C)cc2OCC(=O)O)cc1`, the Potency entry in test [1], in test [2], in test [3], in [5], in test [6] and in test [7] was “inactive” in each case. For the same compound, the Potency entry in test [8], in [9], in test [10], in test [11], in [12] and in test [13] was “inactive” in each case. Besides, the Potency result in test [14], in [15], in test [16], in [19] and in [18] was “inactive” throughout. In addition, in test [4], the max response was 1.22% (inactive).
With `O=C(Nc1ccc(Oc2ccc(Cl)cc2)c(Cl)c1)c1cc(I)cc(I)c1O`, the Potency result in test [1], in [2], in test [3], in test [5], in test [6] and in [7] was “inactive” throughout. For the same compound, the Potency entry in [8], in test [9], in test [10], in test [20], in test [11] and in test [12] was “inactive” throughout. Moreover, the Potency entry in test [13], in [14], in test [15], in test [16], in test [17] and in test [19] was “inactive” in each case. Further, in [18], the Potency entry was “inactive”. Besides, in test [4], the max response is 2.12% (inactive).
In the case of `CCc1cc(Cc2cc(CC)cc(C(C)(C)C)c2O)c(O)c(C(C)(C)C)c1`, the Potency in test [1] is 54.9 µM (active); in [2] it was 13.8 µM (active); in test [3], 49 µM (active); in [4], 21.9 µM (active); in [7], 49 µM (active); in test [14] it was 49 µM (active). Besides, the Potency in [15] is 15.5 µM (active); in test [16], 13.8 µM (active). The Potency entry in test [10], in test [11] and in test [13] was “inactive” throughout.
Take `C[n+]1ccn(Cc2ccccc2)c1`: the Potency result in test [1], in test [2], in test [3], in [5], in [6] and in test [7] was “inactive” each time. Also, the Potency result in test [8], in test [9], in test [10], in [20], in test [11] and in test [12] was “inactive” in each case. The Potency entry in test [13], in test [14], in [15], in test [16], in [17] and in test [18] was “inactive” in each case.
On to `CCCCCCCCCCCC[N+](C)(C)CCCCCCCCCCCC`, for which the Potency was 17.4 µM (active) in test [1]; 11 µM (active) in test [2]; 12.3 µM (active) in [3]; 15.5 µM (active) in test [5]; 9.77 µM (active) in test [6]; 7.76 µM (active) in [7]. The Potency was 7.76 µM (active) in test [8]; 7.76 µM (active) in test [9]; 15.5 µM (active) in test [20]; 7.76 µM (active) in [12]; 8.71 µM (active) in [14]; 6.92 µM (active) in [15]. Moreover, the results for the Potency in test [16] and in [18] were 17.4 µM (active) and 19.5 µM (active), respectively. Moreover, the Potency entry in test [10] and in [11] was “inactive” throughout.
Turning to `O=C1c2ccccc2Cc2ccccc21`, the Potency result in test [1], in test [2], in test [3], in [5], in [6] and in test [7] was “inactive” in each case. Further, the Potency entry in test [8], in test [9], in test [10], in test [20], in test [12] and in test [14] was “inactive” throughout. Besides, the Potency entry in test [15], in test [16], in test [17], in test [19] and in [18] was “inactive” throughout.
With `Cc1cccc(S(=O)(=O)O)c1C`, the Potency entry in [1], in test [2], in test [3], in test [5], in [6] and in test [7] was “inactive” in each case. The Potency entry in test [8], in test [9], in test [10], in [11], in [12] and in [13] was “inactive” throughout. For the same compound, the Potency result in test [14], in test [15], in test [16], in test [17], in test [19] and in test [18] was “inactive” each time.
On to `CCCCCOC(=O)CCCC`, for which the Potency entry in test [1], in [2], in test [3], in test [5], in test [7] and in test [8] was “inactive” throughout. Also, the Potency result in [9], in [10], in test [20], in [11], in test [12] and in test [14] was “inactive” each time. The Potency entry in [15], in test [16], in [17], in [19] and in test [18] was “inactive” throughout.
As to `CC[C@H](c1ccc(O)cc1)[C@@H](CC)c1ccc(O)cc1`, the Potency in test [1] is 34.7 µM (active) and inactive; in [8], 49 µM (active); in test [9] it was 49 µM (active); in [20], 38.9 µM (active) and inactive; in test [12] it was 43.6 µM (active); in test [15], 24.5 µM (active). The Potency in [18] is 54.9 µM (active) and inactive. The Potency result in [2], in test [3], in [5], in [7], in [11] and in [13] was “inactive” each time. Further, the Potency result in test [14], in [16] and in test [17] was “inactive” throughout.
On to `CCOC(=O)/C=C(C)/C=C/C=C(C)/C=C/c1c(C)cc(OC)c(C)c1C`, for which the Potency result in [1], in [2], in test [3], in test [5], in [6] and in test [7] was “inactive” throughout. Further, the Potency result in test [8], in test [9], in test [10], in test [20], in [11] and in test [12] was “inactive” in each case. Moreover, the Potency result in [13], in test [14], in [16], in test [17], in [19] and in [18] was “inactive” each time.
Take `C=C(C)C(=O)OCC[N+](C)(C)C`: the Potency result in test [1], in test [2], in test [3], in test [6], in [7] and in [8] was “inactive” each time. The Potency result in test [9], in test [10], in test [12], in test [13], in [14] and in test [15] was “inactive” each time. For the same compound, the Potency result in [16], in test [17], in test [19] and in test [18] was “inactive” in each case. Moreover, in test [4], the max response is -0.113% (inactive).

These data come from PubChem BioAssay (Tox21).
